# Bioassay records as filed in PubChem BioAssay.
# Compounds with a hit are over-represented: about 1.6% of the library has one in this group of screens.
# JMJD2C inh: inhibitors of GASC-1 histone demethylase, primary screen, biochemical, fluorescence, DELFIA europium; actives 0.069% (n = 330,000); AID 2099, 2009; inhibition, % at 2.35 µM; GST-JMJD2C(1-420) H3K9me3 demethylation; Lysine-specific demethylase 4C (Homo sapiens), Q9H3R0;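 active = more than half of a compound's replicate wells show inhibition beyond 50%, single wells judged on their own value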;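 note: signal counts dimethyl H3K9 product captured on neutravidin plate; 0% = median of DMSO wells and 100% = 0.3 times that DMSO median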
# Target sequence (Q9H3R0 1-420 limits assumed): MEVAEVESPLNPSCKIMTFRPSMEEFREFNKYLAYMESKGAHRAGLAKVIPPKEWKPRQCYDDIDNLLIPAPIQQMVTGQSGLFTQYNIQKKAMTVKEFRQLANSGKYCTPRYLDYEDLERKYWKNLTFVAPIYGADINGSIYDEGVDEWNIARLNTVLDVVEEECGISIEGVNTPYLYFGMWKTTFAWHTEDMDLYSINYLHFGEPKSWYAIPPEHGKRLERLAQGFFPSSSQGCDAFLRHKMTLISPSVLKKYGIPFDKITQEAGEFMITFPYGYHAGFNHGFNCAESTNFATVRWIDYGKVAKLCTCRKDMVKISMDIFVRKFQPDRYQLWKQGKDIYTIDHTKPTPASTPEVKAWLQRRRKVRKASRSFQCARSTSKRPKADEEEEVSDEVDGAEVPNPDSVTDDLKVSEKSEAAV
# GRK2 aptamer HTS: compounds blocking aptamer binding on GRK2 – biochemical, human GRK2, bead flow cytometry, HTS, primary screen; FAM-aptamer displacement from GRK2; actives 0.59% (n = 330,000); inhibition of aptamer binding, % at 10 µM; AID 488847, 2010;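 active = inhibition of aptamer binding above 40%, roughly 3 SD of noise, on plates passing a quality check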;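 note: median bead fluorescence of bound FAM aptamer so fluorescent compounds give negative values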
# VLA-4 inh: inhibition in human VLA-4 binding assay, primary screen, VLA-4 allosteric modulator project, MLPCN library, flow cytometry, VLA-4 expressing cells; ligand binding flow cytometry; inhibition, % (about 7 µM as worked out from the volumes in the protocol); AID 2557, 2010; actives 0.2% (n = 330,000); Integrin alpha-4 (Homo sapiens), P13612; in the data active = inhibition above about 50%
# DSG3 Ab inh: inhibitors of pemphigus antibody binding to DSG3, primary screen, biochemical, bead-based, flow cytometry, scFv-GFP. actives 0.48% (n = 310,000). DSG3-coupled beads, scFv-anti-DSG3-GFP binding; active compounds read low. Desmoglein-3 (Homo sapiens), P32926. binding (percent of control), % at 10 µM;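 active = binding more than 3 SD below its plate's average and above zero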;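 note: hits lower antibody fragment binding to DSG3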
# PREPL inhibitor: PREPL enzyme inhibitors, primary screen, biochemical, fluorescence polarization. recombinant PREPL, fluorescence polarization activity-based probe. actives 0.68% (n = 320,000). Prolyl endopeptidase-like (Homo sapiens), Q4J6C6. inhibition, % at 5.96 µM; in the data active = inhibition above about 43%;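 note: 0% = enzyme with DMSO and 100% = wells lacking enzyme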
# * marks the source's active call; other numbers are inactive results; i = inactive; / = no result shown.
SMILES,JMJD2C inh,GRK2 aptamer HTS,VLA-4 inh,DSG3 Ab inh,PREPL inhibitor
c1nc(SSc2ncnc3nc[nH]c23)c2[nH]cnc2n1,/,/,/,66*,/
CC[n+]1c(/C=C/C=C/N(C(C)=O)c2ccccc2)sc2cc(OC)ccc21,-1,80*,i,/,-164
Cn1c2c(c3ccccc31)CCN=C2c1ccccc1,7,/,/,104,5
O=C1SCCN1N=Cc1ccc([N+](=O)[O-])o1,/,/,/,92,/
NS(=O)(=O)c1ccc(CCNC(=O)CSCC(=O)Nc2ccc(Cl)cc2)cc1,/,0,11,101,-7
O=C(c1ccc([N+](=O)[O-])cc1Cl)N1CCN(c2ccccn2)CC1,1,1,-24,/,25
COc1cc(NC(=O)COc2ccccc2Cl)ccc1NC(=O)c1cccs1,-2,2,7,6.8*,6
O=C(O)COc1ccccc1C1C2C(=O)N(c3ccccc3)C(=O)C2ON1c1ccccc1 (stereo not drawn),2,0,34,108,-7
O=C(O)c1ccc(-n2ncc3c2/C(=C\c2cccc([N+](=O)[O-])c2)CC3)cc1,/,/,/,34*,/
N#CC1=C(SCc2ccccc2)NC(=O)CC1c1cccc(O)c1 (stereo not drawn),-5,0,29,83*,1
CC(CCN1CCN(c2ccccc2)CC1)c1ccccc1 (stereo not drawn),-4,0,-9,107,/
C/C(=N\NC(=O)CCCOc1ccc(Cl)cc1C)c1ccc(C)o1,-27,90*,12,86,-23
COCCCNC(=O)CCn1c(=O)c2ccccc2n(CC(=O)NCCC2=CCCCC2)c1=O,3,4,-11,68*,2
Cc1ccc(-c2cccc(C3CC=CC4C3C(=O)N(Cc3ccccc3)C4c3ccc4ccccc4c3)c2)cc1 (stereo not drawn),2,0,0,92,-12
COc1ccc(-c2[nH]c3ccccc3c2SCCN)cc1,-4,0,7,98,55*
COc1cccc2c1NC(C(=O)O)C1CC=CC21 (stereo not drawn),-5,100*,-9,13*,41
CCOC(=O)C(C)Oc1ccsc1C(=O)OC (stereo not drawn),51*,0,14,/,14
Cc1ccc(-c2nc(CNC(=O)c3ccco3)cs2)cc1,10,1,-9,/,-19
O=C1c2ccccc2-c2onc3ccc(NCCCn4ccnc4)c1c23,-6,0,-177,/,110*
CCN(Cc1ccccc1)C(=O)CCS(=O)(=O)c1ccc2c(c1)NC(=O)CO2,-16,1,14,89,-4
Cc1occc1C(=O)N=Nc1c(O)n(C)c2ccccc12,3,1,5,84*,4
COc1cccc(-c2nc(NCc3ccco3)c3ccccc3n2)c1O,3,0,28,64*,21
COCCC(=O)N1CCC(Oc2ccc(C(=O)NCCSC)cc2)CC1,-19,0,3,103,-9
O=C(COC(=O)Cc1ccsc1)Nc1cccc(F)c1,1,0,8,106,10
Cc1ccc(-c2csc(NC(=O)c3cccc([N+](=O)[O-])c3)n2)cc1,10,1,0,96,0
SMILES,JMJD2C inh,GRK2 aptamer HTS,VLA-4 inh,DSG3 Ab inh,PREPL inhibitor
c1cnc2nc3c4ccccc4c4ccccc4c3nc2c1,/,/,/,78*,/
O=C(Nc1ccc(NC(=O)c2cccs2)cc1)c1cccs1,31,2,7,22*,10
Cc1ccc(NS(=O)(=O)c2ccc(C)c(NC(=S)NCCN3CCOCC3)c2)c(C)c1,9,2,24,108,10
COc1cccc(CN2CCN(CCCc3ccccc3)C(CCO)C2)c1O (stereo not drawn),-6,1,0,114,-3
COc1ccc(C(=O)N(C)CC2CCN(CCc3cccc(C(F)(F)F)c3)CC2)cc1C,9,0,12,117,9
COc1cc(C(=O)NNC(=O)/C=C/c2ccco2)cc(OC)c1OC,5,42*,-2,/,15
CCN(C[C@H]1N[C@@](CC)(C(=O)OC)[C@H]2C(=O)N(C)C(=O)[C@@H]12)C(C)=O,/,0,-6,102,5
CCn1nnnc1NC(=O)c1cc(Cl)c(OC)c(Cl)c1,/,1,52*,106,-5
O=C(O)/C=C\C(=O)Nc1ccc(N2CCN(c3ccc(Cl)c(Cl)c3)CC2)cc1,23,0,-6,104,44*
Cc1ccccc1N=Cc1cccc(O)c1O,9,6,9,100,22
COc1ccc(NC(=O)CN2C(=O)/C(=C3\SC(=S)N(CCC(=O)O)C3=O)c3ccccc32)cc1,4,0,-3,82*,17
Cc1cc2c(NCc3ccccc3)ncnc2s1,3,1,-8,112,15
O=C(Cn1c(=O)oc2ccccc21)Nc1ccccc1C(F)(F)F,1,6,10,107,4
Cc1cc2cc(CNC(=S)Nc3ccc(OC(F)F)cc3)ccc2n1C,8,0,21,63*,38
CC(C)(C)NC(=O)Cc1ccc(S(=O)(=O)N2CCCC2)s1,18,1,9,75*,10
CCN(c1ccccc1)S(=O)(=O)c1ccc(Cl)c(NC(=O)c2ccc(=O)[nH]n2)c1,4,4,4,21*,-6
OCC1OC(Oc2cccc3ccccc23)C(O)C(O)C1O (stereo not drawn),-5,0,19,95,-6
CCc1cc2cc(C)c(C)cc2nc1SCC(=O)Nc1cc(C)on1,-2,0,0,60*,-7
CC(=O)N1C(=O)/C(=C2\SC(=S)N(c3c(C)n(C)n(-c4ccccc4)c3=O)C2=O)c2ccccc21,-4,4,16,67*,-4
CCOC(=O)c1cc2c(ccc3ccccc32)oc1=O,2,1,5,101,2
O=c1c2ccccc2sn1-c1cc(S(=O)(=O)N2CCOCC2)ccc1N1CCOCC1,9,0,12,26*,-3
C[C@]12CC[C@@H]3c4ccc(O)cc4CC[C@H]3[C@@H]1CC[C@@H]2O,-8,0,36,53*,2
NS(=O)(=O)c1ccc(NC(=O)CCc2ccccc2)cc1,20,4,-5,107*,-2
Cc1ccc(C2CC(=O)C=C(NCc3ccccc3)C2)cc1 (stereo not drawn),-2,2,8,115,-10
O=C(O)CCCN1C(=O)/C(=C/C=C/c2ccco2)SC1=S,20,100*,-15,92,12
